Results published in PubChem BioAssay (EPA / NIEHS).
Records with an inconclusive call do not appear. Active and inactive are the calls of the source. How the source made its calls: active means hit-call score of the fitted dose curve at least 0.9, where 1 is the maximum; inconclusive means response in the unintended direction; inactive means score below 0.9.

Key:
[1] = biological target: Cellular tumor antigen p53 (Homo sapiens) (UniProt P04637); assay: TOX21_p53_BLA_p2_ratio: Tox21 HCT-116 p53 Agonism Beta-lactamase Assay, Ratio, Phase 2 (AID 2283592)
Sequence of Cellular tumor antigen p53 (Homo sapiens) (P04637 whole entry, looked up): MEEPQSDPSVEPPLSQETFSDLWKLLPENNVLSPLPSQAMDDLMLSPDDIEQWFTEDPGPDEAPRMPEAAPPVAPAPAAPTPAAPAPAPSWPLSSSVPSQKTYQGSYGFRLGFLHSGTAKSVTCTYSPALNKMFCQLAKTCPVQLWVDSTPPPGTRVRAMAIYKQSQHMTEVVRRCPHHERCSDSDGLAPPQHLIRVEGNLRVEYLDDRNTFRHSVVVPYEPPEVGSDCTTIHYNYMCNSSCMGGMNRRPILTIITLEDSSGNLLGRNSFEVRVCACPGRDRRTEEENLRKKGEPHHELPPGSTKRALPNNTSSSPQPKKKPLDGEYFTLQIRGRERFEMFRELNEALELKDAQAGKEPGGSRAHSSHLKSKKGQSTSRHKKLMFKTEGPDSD
Method in brief: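 In this cell-based reporter format, HCT116 cells were dosed with chemicals delivered from DMSO by 217-fold dilution and incubated 16 h at 37C. Emission at 460 and 530 nm after 2 h CCF4-AM loading provided the ratio, fitted upward versus DMSO.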

[2] = biological target: Cellular tumor antigen p53 (Homo sapiens) (UniProt P04637); assay: TOX21_p53_BLA_p3_ratio: Tox21 HCT-116 p53 Agonism Beta-lactamase Assay, Ratio, Phase 3 (AID 2283596)
Method in brief: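 HCT116 p53-bla cells (4000/well) given compound in DMSO (217-fold dilution) after 5 h, incubated 16 h at 37C. CCF4-AM substrate 2 h at room temperature; 460/530 nm emission ratio, gain fitted against DMSO.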

[3] = biological target: Cellular tumor antigen p53 (Homo sapiens) (UniProt P04637); assay: TOX21_p53_BLA_p5_ratio: Tox21 HCT-116 p53 Agonism Beta-lactamase Assay, Ratio, Phase 5 (AID 2283599)
Method in brief: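 HCT-116 p53-bla cells (4000/well) plated 5 h, dosed with compound (217-fold DMSO dilution) for 16 h at 37 C; CCF4-AM substrate 2 h at room temperature. Activity is the 460/530 nm emission ratio (405 nm excitation), fitted in gain-of-signal direction versus DMSO.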

[4] = TOX21_p53_BLA_p5_viability: Viability Assessment in the Tox21 HCT-116 p53 Agonism Beta-lactamase Assay, Phase 5 (AID 2283600)
Method in brief: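 Compounds, pinned from DMSO at 217-fold dilution, were left on the cells for 16 h. The viability endpoint was ATP content measured by CellTiter-Glo luminescence, where falling signal reflects cytotoxicity.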

[5] = biological target: Cellular tumor antigen p53 (Homo sapiens) (UniProt P04637); assay: TOX21_p53_BLA_p4_ratio: Tox21 HCT-116 p53 Agonism Beta-lactamase Assay, Ratio, Phase 4 (AID 2283601)
Method in brief: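 HCT-116 p53 beta-lactamase reporter cells (4000/well) preincubated 5 h, then compound (217-fold dilution of DMSO stock) for 16 h at 37C. CCF4-AM substrate added 2 h at room temperature; 460/530 nm emission ratio fitted upward versus DMSO.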

[6] = TOX21_p53_BLA_p4_viability: Viability Assessment in the Tox21 HCT-116 p53 Agonism Beta-lactamase Assay, Phase 4 (AID 2283597);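 further: hits lower the luminescence signal meaning cytotoxicity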
Method in brief: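 We seeded HCT116 p53 reporter cells at 4000/well and waited 5 h. We then added compounds in DMSO at a 217-fold dilution and incubated for 16 h. Viability was read as CellTiter-Glo luminescence after 30 min at RT.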

Measured: AC50

CC(=O)OCC(=O)[C@@]1(O)CC[C@H]2[C@@H]3CCC4=CC(=O)CC[C@]4(C)C3=CC[C@@]21C
not listed: [6]
inactive: all other assays above

C=CC[N@@+]12CC[C@@]34c5ccccc5N5/C=C6/[C@H]7C[C@H]8[C@@]9(CC[N@@+]8(CC=C)C/C7=C/CO)c7ccccc7N(/C=C(/[C@@H](C[C@@H]31)/C(=C\CO)C2)[C@H]54)[C@@H]69
inactive: [1] | [2] | [3]

CCCOC(=O)c1ccccc1O
inactive: [1] | [2] | [3] | [4]

NS(=O)(=O)c1cc(-c2nn[nH]n2)c(NCc2cccs2)cc1Cl
inactive: [1] | [2] | [3] | [4]

Nc1ccc(N=Nc2ccc(N)cc2)cc1
inactive: [1] | [2] | [3]

COc1ccc(-c2nc3ccc(C4=NNC(=O)CC4C)cc3[nH]2)cc1 (configuration not stated)
inactive: [4]
active: [1] 17.1 µM | [2] 21.5 µM | [3] 16.3 µM | [5] 15 µM

CC(C)(C)C(=O)OCC(=O)[C@H]1CC[C@H]2[C@@H]3CCC4=CC(=O)CC[C@]4(C)[C@H]3CC[C@]12C
not listed: [6]
inactive: all other assays above

CC[C@]1(O)C[C@H]2CN(CCc3c([nH]c4ccccc34)[C@@](C(=O)OC)(c3cc4c(cc3OC)N(C=O)[C@H]3[C@@](O)(C(=O)OC)[C@H](OC(C)=O)[C@]5(CC)C=CCN6CC[C@]43[C@@H]65)C2)C1
inactive: [4]
active: [1] 0.0112 µM | [2] 0.00209 µM | [3] 0.00486 µM | [5] 0.0184 µM

CC(=O)Oc1cc(C(C)C)c(OCCN(C)C)cc1C
inactive: [1] | [2] | [6] | [5]

CCOC(=O)CCC(=O)O[C@H]1[C@H](O[C@@H]2[C@@H](C)[C@H](O[C@H]3C[C@@](C)(OC)[C@@H](O)[C@H](C)O3)[C@@H](C)C(=O)O[C@H](CC)[C@@](C)(O)[C@H](O)[C@@H](C)C(=O)[C@H](C)C[C@@]2(C)O)O[C@H](C)C[C@@H]1N(C)C
inactive: [1] | [2] | [6] | [5]

O=C1OC(=O)C2CC=CCC12 (configuration not stated)
inactive: [1] | [2] | [3]

CC(=O)c1ccc(Cl)c(Cl)c1Cl
inactive: [1] | [2] | [3] | [4]

NC(=O)Cc1cccc2ccccc12
not listed: [6]
inactive: all other assays above

CCCOCC(C)OCC(C)O (configuration not stated)
not listed: [6]
inactive: all other assays above

CC(=O)Nc1cccc(N)c1
active: [1] 84.4 µM | [5] 79.2 µM
inactive: [2] | [6]

CCOc1cc(NC(C)=O)ccc1C(=O)OC
inactive: [1] | [2] | [3] | [4]

O=C(O)CCC/C=C\C[C@@H]1[C@@H](/C=C/[C@@H](O)COc2cccc(Cl)c2)[C@H](O)C[C@@H]1O
inactive: [1] | [2] | [3]

NC(=O)OC[C@@H]1[C@H](NC(=O)/C(=N\OCC(=O)O)c2csc(N)n2)C(=O)N1S(=O)(=O)O
not listed: [6]
inactive: all other assays above

NC(=O)OCC(O)COc1ccc(Cl)cc1 (configuration not stated)
inactive: [1] | [2] | [3]

COc1cc(C(=S)N2CCOCC2)ccc1O
not listed: [6]
inactive: all other assays above

C1CCCNCCC1
inactive: [1] | [2] | [6] | [5]

C=CC(=O)OCCOCC(CC)(COCCOC(=O)C=C)COCCOC(=O)C=C
not listed: [6]
inactive: all other assays above

CC(C)c1ncc([N+](=O)[O-])n1C
inactive: [1] | [2] | [3] | [4]

CCCCCC(N)=O
inactive: [1] | [2] | [3] | [4]

CC(C)N=C=NC(C)C
not listed: [6]
inactive: all other assays above

O=C(O)COc1ccccc1/C=N/NC(=O)c1ccncc1
not listed: [6]
inactive: all other assays above

CCCc1nc2c(C)cc(-c3nc4ccccc4n3C)cc2n1Cc1ccc(-c2ccccc2C(=O)O)cc1
inactive: [1] | [2] | [3]

CCCC(C)C
not listed: [6]
inactive: all other assays above

CCOc1ccc(S(=O)(=O)O)c2cccnc12
inactive: [1] | [2] | [3] | [4]

O=[N+]([O-])c1ccc(Oc2ccc([N+](=O)[O-])cc2)cc1
inactive: [1] | [2] | [3] | [4]

CO[C@@]1(NC(=O)C2SC(=C(C(N)=O)C(=O)O)S2)C(=O)N2C(C(=O)O)=C(CSc3nnnn3C)CS[C@@H]21 (some centres not stated)
inactive: [1] | [2] | [6] | [5]

CN(CCOc1ccc(NS(C)(=O)=O)cc1)CCc1ccc(NS(C)(=O)=O)cc1
active: [3] 37.7 µM
inactive: [1] | [2]

CC(=O)O[C@H]1CC[C@@]2(C)C(=CC[C@@H]3[C@@H]2CC[C@]2(C)C(c4cccnc4)=CC[C@@H]32)C1
inactive: [1] | [2] | [6] | [5]

O=C(O)[C@H](O)c1ccccc1
not listed: [6]
inactive: all other assays above
